From PubChem BioAssay (EPA / NIEHS)
Records with an inconclusive call do not appear. The source made the active and inactive calls. Rule for the calls, unless noted: active = hit-call score of the fitted dose curve at least 0.9, where 1 is the maximum; inactive = score below 0.9.

How the values were obtained:
[1] = ATG_CMV_CIS: Attagene CIS-FACTORIAL HepG2 Assay for human CMV (Internal Marker) (AID 2282928); settings: HepG2 CMV promoter reporter, transcription factor profiling; actives raise or lower the signal;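 note: endpoint acts as a background internal control marker rather than a target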
Outline: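 HepG2 cells transiently transfected with multiple cis-regulated reporter units; 24 h compound exposure. Reporter mRNA quantified by RT-PCR, 6-FAM primer-extension labeling, HpaI digestion and capillary electrophoresis; bidirectional fitting against DMSO baseline.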

[2] = ATG_DR4_LXR_CIS: Attagene CIS-FACTORIAL HepG2 Assay for human Liver X Receptor (LXR), DR4 submotif (AID 2282929); settings: HepG2 Attagene DR4 cis-reporter, mRNA transcription; actives raise or lower the signal
Outline: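 Fluorescence intensity of labelled reporter cDNA fragments, separated by capillary electrophoresis, gives the signal. HepG2 cells bearing cis-regulated reporter constructs were treated 24 h; activity fitted bidirectionally relative to DMSO negative control.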

[3] = molecular target: Hepatocyte nuclear factor 3-beta (Homo sapiens) (UniProt Q9Y261); experiment: ATG_FoxA2_CIS: Attagene CIS-FACTORIAL HepG2 Assay for human Forkhead box A2 (FOXA2) (AID 2282942); settings: HepG2 cis-reporter transcription factor activity, 24 h; actives raise or lower the signal
Hepatocyte nuclear factor 3-beta (Homo sapiens), sequence (Q9Y261 whole entry, looked up): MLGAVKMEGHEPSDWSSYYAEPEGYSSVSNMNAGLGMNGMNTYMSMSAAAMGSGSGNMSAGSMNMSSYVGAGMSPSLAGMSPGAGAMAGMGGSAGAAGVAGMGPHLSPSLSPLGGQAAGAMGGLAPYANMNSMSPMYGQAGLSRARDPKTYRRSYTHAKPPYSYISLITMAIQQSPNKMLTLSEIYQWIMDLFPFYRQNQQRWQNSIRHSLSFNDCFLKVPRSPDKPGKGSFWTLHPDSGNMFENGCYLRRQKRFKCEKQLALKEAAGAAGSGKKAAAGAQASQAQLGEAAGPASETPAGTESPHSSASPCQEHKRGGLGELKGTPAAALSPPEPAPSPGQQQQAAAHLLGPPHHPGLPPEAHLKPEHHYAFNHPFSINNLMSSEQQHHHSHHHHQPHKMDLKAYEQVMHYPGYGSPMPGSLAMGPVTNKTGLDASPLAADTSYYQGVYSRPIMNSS
Outline: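 Reporter transcript induction is measured by fluorescence after capillary electrophoresis of RT-PCR products from HepG2 cells exposed 24 h. Cis-regulated reporter units report endogenous factor activity; curves fitted both directions against DMSO.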

[4] = ATG_ISRE_CIS: Attagene CIS-FACTORIAL HepG2 Assay for human Interferon Regulatory Factor 1 (IRF1) binding to an Interferon-Stimulated Response Element (ISRE) (AID 2282948); settings: HepG2 ISRE cis-reporter (Attagene), mRNA transcription readout; actives raise or lower the signal
Outline: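 HepG2 cells transiently transfected with multiplexed cis-promoter reporter units; after 24 h compound exposure, reporter mRNA quantified by RT-PCR, FAM labelling, HpaI digestion and capillary electrophoresis. Bidirectional fit versus DMSO baseline.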

[5] = molecular target: Hypoxia-inducible factor 1-alpha (Homo sapiens) (UniProt Q16665); experiment: ATG_HIF1a_CIS: Attagene CIS-FACTORIAL HepG2 Assay for human Hypoxia Inducible Factor 1 (HIF1A) (AID 2282951); settings: HepG2 Attagene cis-factorial HIF1a reporter transcription; actives raise or lower the signal
Hypoxia-inducible factor 1-alpha (Homo sapiens), sequence (Q16665 whole entry, looked up): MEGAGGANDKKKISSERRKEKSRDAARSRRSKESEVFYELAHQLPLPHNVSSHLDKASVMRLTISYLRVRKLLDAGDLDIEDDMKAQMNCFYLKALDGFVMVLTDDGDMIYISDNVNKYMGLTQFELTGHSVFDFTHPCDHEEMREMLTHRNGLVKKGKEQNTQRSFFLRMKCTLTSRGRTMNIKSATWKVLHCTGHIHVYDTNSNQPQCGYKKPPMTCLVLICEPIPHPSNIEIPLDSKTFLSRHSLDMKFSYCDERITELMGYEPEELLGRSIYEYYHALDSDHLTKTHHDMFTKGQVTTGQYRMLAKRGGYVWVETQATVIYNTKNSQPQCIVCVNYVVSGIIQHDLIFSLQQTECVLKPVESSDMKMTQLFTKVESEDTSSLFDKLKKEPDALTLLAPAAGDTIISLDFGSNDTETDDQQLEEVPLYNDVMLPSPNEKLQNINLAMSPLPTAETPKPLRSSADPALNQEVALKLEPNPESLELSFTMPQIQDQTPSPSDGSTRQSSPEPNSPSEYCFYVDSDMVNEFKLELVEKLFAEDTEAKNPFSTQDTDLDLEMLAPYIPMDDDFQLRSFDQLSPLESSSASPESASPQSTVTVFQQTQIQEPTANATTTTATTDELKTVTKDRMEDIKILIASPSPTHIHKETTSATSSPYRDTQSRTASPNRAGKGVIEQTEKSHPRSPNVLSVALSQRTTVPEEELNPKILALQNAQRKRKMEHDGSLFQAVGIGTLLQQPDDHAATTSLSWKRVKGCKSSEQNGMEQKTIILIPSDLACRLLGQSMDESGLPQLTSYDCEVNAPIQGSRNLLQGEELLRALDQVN
Outline: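 Fluorescence intensity of capillary-separated, 6-FAM-labelled reporter amplicons gives mRNA induction in HepG2 cells carrying transfected cis-promoter reporter units; cells exposed 24 h, responses fitted up or down from DMSO.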

[6] = molecular target: Hepatocyte nuclear factor 6 (Homo sapiens) (UniProt Q9UBC0); experiment: ATG_HNF6_CIS: Attagene CIS-FACTORIAL HepG2 Assay for human Hepatocyte Nuclear Factor 6 (HNF6) (AID 2282952); settings: HepG2 Attagene cis-factorial HNF6 reporter transcription; actives raise or lower the signal
Hepatocyte nuclear factor 6 (Homo sapiens), sequence (Q9UBC0 whole entry, looked up, the tested form may be a part): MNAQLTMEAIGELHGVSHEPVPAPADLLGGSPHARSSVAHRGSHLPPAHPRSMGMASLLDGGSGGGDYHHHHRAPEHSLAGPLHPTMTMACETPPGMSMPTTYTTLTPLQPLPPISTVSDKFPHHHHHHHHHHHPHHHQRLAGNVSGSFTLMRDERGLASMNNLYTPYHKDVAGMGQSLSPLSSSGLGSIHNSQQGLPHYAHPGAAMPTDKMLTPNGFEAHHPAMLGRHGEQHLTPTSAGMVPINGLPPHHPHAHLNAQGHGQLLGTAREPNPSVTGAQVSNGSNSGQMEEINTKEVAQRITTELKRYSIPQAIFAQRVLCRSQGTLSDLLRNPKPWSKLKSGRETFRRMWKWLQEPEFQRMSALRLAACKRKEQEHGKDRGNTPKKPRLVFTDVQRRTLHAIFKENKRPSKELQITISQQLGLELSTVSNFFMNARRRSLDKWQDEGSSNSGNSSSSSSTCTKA
Outline: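 HepG2 cells transiently transfected with cis-element-driven multiplexed reporter units measuring endogenous transcription factor activity. After 24 h exposure, reporter mRNA quantified by RT-PCR, FAM-labelled fragments and capillary electrophoresis; bidirectional fitting versus DMSO.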

[7] = molecular target: Heat shock factor protein 1 (Homo sapiens) (UniProt Q00613); experiment: ATG_HSE_CIS: Attagene CIS-FACTORIAL HepG2 Assay for human Heat Shock Transcription Factor 1 (HSE) (AID 2282953); settings: HepG2 HSE cis-reporter, Attagene RNA transcription; actives raise or lower the signal
Heat shock factor protein 1 (Homo sapiens), sequence (Q00613 whole entry, looked up): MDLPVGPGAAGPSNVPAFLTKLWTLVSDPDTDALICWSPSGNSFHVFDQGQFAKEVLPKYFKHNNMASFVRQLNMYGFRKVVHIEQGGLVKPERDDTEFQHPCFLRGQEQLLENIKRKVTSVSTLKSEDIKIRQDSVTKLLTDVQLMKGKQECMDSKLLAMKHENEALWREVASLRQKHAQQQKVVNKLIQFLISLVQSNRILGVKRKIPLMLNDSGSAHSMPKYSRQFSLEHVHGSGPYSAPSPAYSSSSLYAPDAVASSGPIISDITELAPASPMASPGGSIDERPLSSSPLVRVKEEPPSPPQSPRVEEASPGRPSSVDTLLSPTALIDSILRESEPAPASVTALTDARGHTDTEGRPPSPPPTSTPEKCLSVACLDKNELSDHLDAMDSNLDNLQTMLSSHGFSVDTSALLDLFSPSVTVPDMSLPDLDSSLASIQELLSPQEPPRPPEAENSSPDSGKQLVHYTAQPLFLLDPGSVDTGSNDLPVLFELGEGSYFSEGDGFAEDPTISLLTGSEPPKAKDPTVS
Outline: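 HepG2 cells transfected with cis-promoter reporter units sensing endogenous transcription factor activity; reporter mRNA quantified 24 h post-dose by RT-PCR and capillary electrophoresis of 6-FAM-labelled products. Bidirectional fitting against DMSO.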

[8] = ATG_RORE_CIS: Attagene CIS-FACTORIAL HepG2 Assay for human RAR-related Orphan Receptor Element (RORE) (AID 2282959); settings: HepG2 Attagene cis-factorial RORE reporter, mRNA; actives raise or lower the signal
Outline: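 Endogenous factor activity at a cis response element is read as reporter transcript levels in HepG2 cells, 24 h post-dose. Transcripts are quantified by RT-PCR with capillary electrophoresis, and data fitted in both directions against DMSO.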

[9] = ATG_Sox_CIS: Attagene CIS-FACTORIAL HepG2 Assay for human SRY-box transcription factor (SOX) (AID 2282960); settings: HepG2 Attagene cis-factorial SOX reporter, mRNA; actives raise or lower the signal
Outline: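 Measures mRNA induction of a SOX1-associated reporter in HepG2 after 24 h dosing. Fluorescently labelled RT-PCR fragments are separated by capillary electrophoresis, and gain or loss relative to DMSO control is fitted.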

[10] = ATG_TA_CIS: Attagene CIS-FACTORIAL HepG2 Assay for human TA Basal Promoter (AID 2282964); settings: HepG2 Attagene CIS-factorial TA basal promoter reporter; actives raise or lower the signal
Outline: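 HepG2 cells transiently transfected with multiple reporter units under cis promoter elements, reporting endogenous transcription factor activity; this endpoint tracks the TA basal promoter as background control. Reporter mRNA after 24 h dosing measured by RT-PCR/capillary electrophoresis; bidirectional fits versus DMSO.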

[11] = ATG_TGFb_CIS: Attagene CIS-FACTORIAL HepG2 Assay for human Transforming Growth Factor (TGF) (AID 2282967); settings: HepG2 Attagene CIS TGFb reporter, mRNA transcription; actives raise or lower the signal
Outline: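 HepG2 cells transiently transfected with cis-promoter-driven multiple reporter units measure endogenous TF activity; reporter mRNA quantified at 24 h by RT-PCR, FAM labeling, HpaI digestion and capillary electrophoresis. Bidirectional fit vs DMSO.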

[12] = ATG_VDRE_CIS: Attagene CIS-FACTORIAL HepG2 Assay for human Vitamin D Receptor Element (VDRE) (AID 2282968); settings: HepG2 VDRE cis-reporter transcription, actives raise or lower the signal
Outline: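 Reporter mRNA induction, quantified by capillary electrophoresis of fluorescently labelled RT-PCR products, was read 24 h after dosing HepG2 cells carrying transiently transfected cis-regulated reporter units; gain or loss relative to DMSO.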

[13] = ATG_NFI_CIS: Attagene CIS-FACTORIAL HepG2 Assay for human Nuclear Factor I (NFI) (AID 2282989); settings: HepG2 cis-regulatory reporter, NFI response element transcription; actives raise or lower the signal
Outline: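 Endogenous TF activity in HepG2 cells transiently transfected with cis-element-driven multiplexed reporter units, read 24 h after dosing. Reporter mRNA quantified by RT-PCR, 6-FAM labelling, HpaI digestion and capillary electrophoresis; bidirectional fit versus DMSO.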

[14] = molecular target: Myc proto-oncogene protein (Homo sapiens) (UniProt P01106); experiment: ATG_Myc_CIS: Attagene CIS-FACTORIAL HepG2 Assay for human Myelocytomatosis (Myc) Proto-Oncogene Transcription Factor (AID 2282990); settings: HepG2, Attagene cis-reporter transcription factor activity; actives raise or lower the signal
Myc proto-oncogene protein (Homo sapiens), sequence (P01106 whole entry, looked up, the tested form may be a part): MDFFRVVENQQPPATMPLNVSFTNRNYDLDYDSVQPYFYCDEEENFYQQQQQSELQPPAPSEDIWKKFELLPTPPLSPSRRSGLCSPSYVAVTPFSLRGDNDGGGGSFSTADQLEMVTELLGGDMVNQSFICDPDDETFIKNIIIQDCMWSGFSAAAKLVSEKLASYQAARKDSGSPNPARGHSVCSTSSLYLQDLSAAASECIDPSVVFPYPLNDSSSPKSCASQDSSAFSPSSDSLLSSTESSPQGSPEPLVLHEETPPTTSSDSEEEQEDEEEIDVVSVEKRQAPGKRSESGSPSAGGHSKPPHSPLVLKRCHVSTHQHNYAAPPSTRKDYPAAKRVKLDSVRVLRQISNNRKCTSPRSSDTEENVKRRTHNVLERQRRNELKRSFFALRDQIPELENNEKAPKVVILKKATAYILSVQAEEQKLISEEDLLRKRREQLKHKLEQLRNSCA
Outline: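 After 24 h chemical treatment of HepG2 cells carrying multiplexed cis-regulated reporter constructs, reporter transcripts quantified by RT-PCR and capillary electrophoresis of fluorescent fragments. Gain or loss fitted against DMSO baseline.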

[15] = ATG_NRF2_ARE_CIS: Attagene CIS-FACTORIAL HepG2 Assay for human Nuclear Factor Erythroid 2 Related Factor 2 (NFR2) response to Antioxidant Response Elements (ARE) (AID 2282992); settings: HepG2 Attagene ARE/NRF2 reporter, transcription factor activity; actives raise or lower the signal;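 for AC50: reporter mRNA level measured by RT-PCR and capillary electrophoresis fluorescence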
Outline: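 HepG2 cells transiently transfected with multiplexed cis-regulated reporter transcription units measure endogenous transcription factor activity. Reporter mRNA at 24 h is quantified by RT-PCR, fluorescent labelling and capillary electrophoresis, with bidirectional fitting relative to DMSO.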

[16] = molecular target: Nuclear receptor subfamily 1 group I member 2 (Homo sapiens) (UniProt O75469); experiment: ATG_PXR_TRANS: Attagene TRANS-FACTORIAL HepG2 Assay for human Pregnane X Receptor (PXR) (AID 2283008; active = hit-call score of the fitted dose curve at least 0.9, where 1 is the maximum)
Nuclear receptor subfamily 1 group I member 2 (Homo sapiens), sequence (O75469 whole entry, looked up, the tested form may be a part): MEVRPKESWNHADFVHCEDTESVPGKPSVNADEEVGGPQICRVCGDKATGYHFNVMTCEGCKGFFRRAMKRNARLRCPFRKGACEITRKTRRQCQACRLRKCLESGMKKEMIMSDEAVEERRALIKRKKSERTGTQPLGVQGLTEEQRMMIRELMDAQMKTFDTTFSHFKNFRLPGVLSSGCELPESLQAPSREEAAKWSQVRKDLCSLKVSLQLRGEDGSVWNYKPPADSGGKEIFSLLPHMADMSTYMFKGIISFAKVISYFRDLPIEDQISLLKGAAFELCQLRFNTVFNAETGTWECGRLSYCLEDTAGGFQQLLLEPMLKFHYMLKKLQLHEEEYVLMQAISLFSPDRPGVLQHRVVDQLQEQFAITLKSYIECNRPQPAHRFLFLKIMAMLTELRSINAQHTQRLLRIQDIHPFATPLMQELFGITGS
Outline: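 HepG2 cells transiently transfected with multiple reporter units, here a PXR-GAL4 chimera driving a GAL4-UAS reporter; 24 h compound exposure. Reporter mRNA measured by RT-PCR, FAM labelling and capillary electrophoresis; gain of signal fitted against DMSO baseline.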

[17] = molecular target: Transcription factor E2F1 (Homo sapiens) (UniProt Q01094); experiment: ATG_E2F_CIS: Attagene CIS-FACTORIAL HepG2 Assay for human E2F Transcription Factor 1 (AID 2282935); settings: HepG2 Attagene cis-reporter, E2F reporter RNA transcripts; actives raise or lower the signal
Transcription factor E2F1 (Homo sapiens), sequence (Q01094 whole entry, looked up): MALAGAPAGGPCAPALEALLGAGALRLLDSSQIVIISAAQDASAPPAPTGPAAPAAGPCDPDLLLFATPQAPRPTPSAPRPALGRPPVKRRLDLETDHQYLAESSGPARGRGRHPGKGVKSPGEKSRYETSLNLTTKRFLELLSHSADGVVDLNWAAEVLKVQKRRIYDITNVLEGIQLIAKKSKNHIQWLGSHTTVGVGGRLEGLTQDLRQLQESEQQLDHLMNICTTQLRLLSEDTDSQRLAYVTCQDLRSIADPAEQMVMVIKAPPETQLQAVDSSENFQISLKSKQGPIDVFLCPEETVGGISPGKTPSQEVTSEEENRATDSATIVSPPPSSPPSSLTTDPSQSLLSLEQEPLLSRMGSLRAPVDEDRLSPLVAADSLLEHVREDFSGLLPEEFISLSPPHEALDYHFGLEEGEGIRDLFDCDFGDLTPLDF
Outline: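 Cis-element reporter mRNA induction in transiently transfected HepG2, 24 h exposure. Activity fitted in both directions relative to DMSO negative control.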

[18] = ATG_M_19_CIS: Attagene CIS-FACTORIAL HepG2 Assay for M19 Transcription Factor (Internal Marker) (AID 2282939); settings: HepG2 Attagene CIS-FACTORIAL M19 internal marker reporter; actives raise or lower the signal
Outline: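 HepG2 cells transiently transfected with cis-regulated multiplexed reporter units, dosed 24 h. Reporter mRNA quantified by RT-PCR and capillary electrophoresis; internal background marker fitted bidirectionally versus DMSO.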

[19] = ATG_M_06_TRANS: Attagene TRANS-FACTORIAL HepG2 Assay for M06 Transcription Factor (Internal Marker) (AID 2282983; active = hit-call score of the fitted dose curve at least 0.9, where 1 is the maximum); settings: HepG2 Attagene TRANS M06 internal marker reporter
Outline: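 HepG2 cells transiently transfected with GAL4-UAS multiple reporter units, dosed 24 h. Reporter RNA reverse-transcribed, PCR-amplified, 6-FAM-labeled, HpaI-digested and quantified by capillary electrophoresis; this internal-marker signal fitted upward relative to DMSO.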

[20] = molecular target: Cellular tumor antigen p53 (Homo sapiens) (UniProt P04637); experiment: ATG_p53_CIS: Attagene CIS-FACTORIAL HepG2 Assay for human p53 Transcription Factor (AID 2282994); settings: HepG2 p53 cis-element reporter, Attagene mRNA; actives raise or lower the signal
Cellular tumor antigen p53 (Homo sapiens), sequence (P04637 whole entry, looked up): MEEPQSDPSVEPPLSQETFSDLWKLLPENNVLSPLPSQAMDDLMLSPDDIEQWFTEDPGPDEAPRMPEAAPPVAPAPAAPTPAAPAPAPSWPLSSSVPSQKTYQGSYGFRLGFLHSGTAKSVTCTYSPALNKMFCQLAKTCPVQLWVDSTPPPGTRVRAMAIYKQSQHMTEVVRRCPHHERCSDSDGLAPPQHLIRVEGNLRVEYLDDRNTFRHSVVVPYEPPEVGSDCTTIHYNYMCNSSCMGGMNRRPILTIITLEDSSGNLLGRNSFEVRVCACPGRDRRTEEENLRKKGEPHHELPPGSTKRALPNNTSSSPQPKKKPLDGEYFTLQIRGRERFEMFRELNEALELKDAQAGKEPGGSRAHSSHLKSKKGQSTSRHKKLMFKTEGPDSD
Outline: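 HepG2 cells transiently transfected with multiplexed cis-regulated reporter transcription units read endogenous TF activity. After 24 h compound exposure, reporter mRNA was quantified by RT-PCR, fluorescent labelling, HpaI digestion and capillary electrophoresis; bidirectional fits versus DMSO baseline.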

Measured: AC50

CCCCCCCC#N
not listed: [17] | [18] | [19] | [20]
inactive: all other assays above

CC/C=C/CCO
not listed: [9]
inactive: all other assays above

CC(=O)Nc1c(I)c(NC(C)=O)c(I)c(C(=O)O)c1I
not listed: [5] | [9] | [12] | [16] | [17] | [18] | [20]
inactive: all other assays above

c1ccc2c(c1)Oc1ccccc1S2
active: [2] 171 µM | [13] 140 µM | [15] 146 µM
not listed: [10]
inactive: all other assays above

O=[N+]([O-])c1ccc2nc[nH]c2c1
not listed: [10] | [12] | [16] | [18] | [19] | [20]
inactive: all other assays above

O=C(O)/C=C/C(=O)O
not listed: [16]
inactive: all other assays above

Nc1ccc(S(=O)(=O)Nc2cnc3ccccc3n2)cc1
not listed: [5] | [18]
inactive: all other assays above

N#CCN(CC#N)CCN(CC#N)CC#N
not listed: [10]
inactive: all other assays above
